The values that follow come from PubChem BioAssay (NCATS).

One assay deals with JEG-3. The assay can be described thus: Primary qHTS to identify gynecologic anti-cancer compounds using libraries of approved drugs and bioactive compounds (AID 1345084). Note: nearly all actives have a fitted effect of over 55% in size. Note: potency is the fitted concentration of half-maximal effect. The conditions noted are these: Gynecologic cancer cell panel viability, ATPlite luminescence, 48 h; series mostly up to 57.5 µM. In a few lines: (§1)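 Cytotoxicity screen measuring ATP content by luciferase luminescence. Each compound is applied at five concentrations for 48 h at 37 C with 5% CO2.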

The test system of a further assay is PA-1. The assay is described as above. The following applies: Gynecologic cancer cell panel viability, ATPlite luminescence, 48 h; series mostly up to 57.5 µM. An outline of the steps:
as §1

The subject of the next assay is SKOV3. The assay is described as above. The conditions noted are these: Gynecologic cancer cell panel viability, ATPlite luminescence, 48 h; series mostly up to 57.5 µM. An outline of the steps: as §1
The subject of a further assay is Tov-21-G. The description is as above. The conditions noted are these: Gynecologic cancer cell panel viability, ATPlite luminescence, 48 h; series mostly up to 57.5 µM. In a few lines:
as §1

The subject of a further assay is Tov112D. The description is as above. The following applies: Gynecologic cancer cell panel viability, ATPlite luminescence, 48 h; series mostly up to 57.5 µM. In a few lines:
as §1

The nature of assay [1]: Drug repurposing screens with cells derived from glioblastoma tumor samples (AID 1345199). For activity, negative = cell killing: % is set by controls: 0 for no effect and ±100 for the full control effect. Note: nearly all actives have a fitted effect of over 40% in size. Note: potency is the fitted concentration of half-maximal effect. The conditions noted are these: GBM patient neurospheres viability, ATP luminescence, 48 h. An outline of the steps:
(§2)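 Primary testing used CD133+ neurospheres from four GBM patients, seven concentrations, 48 h exposure and ATP-based viability; confirmation added three slower-growing patient lines.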

For a further assay, the system named is astro. Described as above. The following applies: viability, ATP luminescence, 48 h; series mostly up to 45.9 µM. An outline of the steps: as §2
In assay [2] the target is Nuclear receptor subfamily 1 group I member 2 (Rattus norvegicus) (UniProt Q9R1A7). The assay can be described thus: qHTS assay for small molecule activators of the rat pregnane X receptor (rPXR) signaling pathway (AID 651751; call rule not given here; note: 0% is about no effect). The following applies: rPXR reporter cells, luciferase (One-Glo), 24 h.
Assay [3] is described as follows: qHTS assay for small molecule activators of the human pregnane X receptor (PXR) signaling pathway (AID 720659; call rule not given here; note: 0% is about no effect).
Setting [4] is: at 20 µM (top of the series), tumour line C.
The mark [5] stands for this setting: at 21.2 µM (top of the series), tumour line B.
[6] abbreviates: at 45.9 µM (top of the series), tumour line B.
Where [7] appears, read: at 45.9 µM (top of the series), tumour line D.
[8] abbreviates: at 46.1 µM (top of the series), tumour line C.
Where [9] appears, read: at 46 µM (top of the series), tumour line A.

A number with no mark means an inactive call. Records with an inconclusive call do not appear. Calls of active or inactive are those of the source. Unless noted, calls come from the whole dose curve; as a rule, active = well fitted curve in the direction sought with a large enough effect; inconclusive = small, poorly fitted or top-dose-only effect, or another doubt; inactive = no such curve, though single readings can be large; an effect the other way counts as inactive or inconclusive.

Nuclear receptor subfamily 1 group I member 2 (Rattus norvegicus), sequence (Q9R1A7 whole entry, looked up): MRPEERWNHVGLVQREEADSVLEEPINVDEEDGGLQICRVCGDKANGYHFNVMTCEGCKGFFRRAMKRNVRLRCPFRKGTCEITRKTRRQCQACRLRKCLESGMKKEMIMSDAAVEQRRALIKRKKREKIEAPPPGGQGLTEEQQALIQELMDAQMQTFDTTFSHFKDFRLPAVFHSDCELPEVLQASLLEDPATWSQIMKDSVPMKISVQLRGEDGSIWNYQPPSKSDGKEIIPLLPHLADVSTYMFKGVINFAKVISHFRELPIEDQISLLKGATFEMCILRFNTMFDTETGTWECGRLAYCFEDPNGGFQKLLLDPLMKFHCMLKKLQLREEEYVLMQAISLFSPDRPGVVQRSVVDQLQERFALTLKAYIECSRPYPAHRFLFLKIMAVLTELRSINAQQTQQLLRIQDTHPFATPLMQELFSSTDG

Consider `CCN(CCCCOC(=O)c1ccc(OC)c(OC)c1)C(C)Cc1ccc(OC)cc1` (stereo unspecified), for which the Potency result with JEG-3, with PA-1, with SKOV3, with Tov-21-G, in the assay on Tov112D and in the assay with astro was “inactive” in each case. The activity, negative = cell killing in [1] (setting [4]) is -2.24%; in assay [1] (setting [5]), -9.34%. Moreover, the Potency in assay [1] (tumour line A) is 5.62 µM (active).

For `C[C@H](O)C(=O)Nc1c(I)c(C(=O)NC(CO)CO)c(I)c(C(=O)NC(CO)CO)c1I`, the Potency entry in the assay on JEG-3, in the assay on PA-1, in the assay on SKOV3, in the assay with Tov-21-G, with Tov112D and in the assay with astro was “inactive” each time. For the same compound, the activity, negative = cell killing in assay [1] (setting [4]) is 2.37%; in [1] (setting [5]), -6.73%; in assay [1] (at 21.2 µM (top of the series), tumour line D), -12.3%; in assay [1] (at 21.3 µM (top of the series), tumour line A) it was -8%.

With `C[C@]12CCC(=O)C=C1[C@@H]1C[C@@H]1[C@H]1[C@@H]3[C@@H]4C[C@@H]4[C@@]4(CCC(=O)O4)[C@@]3(C)CC[C@@H]12`, the Potency entry in the assay on JEG-3, in the assay with SKOV3, in the assay with Tov-21-G, in the assay on Tov112D and with astro was “inactive” each time. For the same compound, the activity, negative = cell killing in assay [1] (setting [6]) was -20.2%; in assay [1] (setting [7]) it was -9.23%; in assay [1] (setting [8]) it was -0.55%.

As to `CCCCCCCCCCOCC(O)CN` (stereo unspecified), the Potency entry in the assay on JEG-3, in the assay on PA-1, with Tov-21-G and in the assay on Tov112D was “inactive” each time. The Potency with astro is 28.2 µM (active).

Turning to `CC(=O)Oc1ccc(C(=C2CCCCC2)c2ccc(OC(C)=O)cc2)cc1`, the Potency entry in the assay with JEG-3, in the assay with PA-1, with SKOV3, in the assay on Tov-21-G, in the assay with Tov112D and in the assay with astro was “inactive” each time. For the same compound, the activity, negative = cell killing is -19.5% in assay [1] (setting [6]), -13.6% in assay [1] (setting [7]) and -21.3% in assay [1] (setting [9]).

With `C#C[C@]1(O)CC[C@H]2[C@@H]3CCC4=CC(=O)CC[C@@H]4[C@H]3CC[C@@]21C`, the Potency entry in the assay with JEG-3, in the assay on SKOV3, in the assay on Tov-21-G, in the assay on Tov112D and with astro was “inactive” throughout. The Potency in the assay with PA-1 is 17.8 µM (active). Moreover, the activity, negative = cell killing was -9.83% in assay [1] (setting [6]), 3.81% in [1] (setting [7]) and -18.8% in assay [1] (setting [8]).

Regarding `Cc1cc(N)c2cc(NC(=O)Nc3ccc4nc(C)cc(N)c4c3)ccc2n1`, the Potency result with JEG-3, in the assay with PA-1, in the assay with SKOV3 and in the assay on Tov112D was “inactive” throughout. For the same compound, in the assay with astro, the Potency was 35.5 µM (active).

Take `CN1CCCC(CC2c3ccccc3Sc3ccccc32)C1` (stereo unspecified): the Potency entry with JEG-3, with PA-1, in the assay on Tov-21-G and in the assay on Tov112D was “inactive” each time. Also, in [1] (setting [4]), the activity, negative = cell killing is 5.58%. Further, the Potency in assay [1] (tumour line A) was 2.24 µM (active); in [1] (tumour line B), 12.6 µM (active).

Regarding `Cc1cccc(C)c1NC(=O)CN1CCN(CCCC(c2ccc(F)cc2)c2ccc(F)cc2)CC1`, the Potency result with JEG-3, in the assay with Tov-21-G, in the assay with Tov112D and with astro was “inactive” in each case.

With `Cc1c(C)n(CCN(C)C)c2ccc(C(=O)OCCN(C)C)cc12`, the Potency entry with JEG-3, in the assay with Tov-21-G, in the assay with Tov112D and in the assay on astro was “inactive” throughout. Moreover, the activity, negative = cell killing in [1] (setting [8]) is -23.7%. The Potency in assay [1] (tumour line A) was 10 µM (active).

Consider `CC(=O)Oc1ccc(C(c2ccc(OC(C)=O)cc2)c2ccccn2)cc1`, for which the Potency result in the assay with JEG-3, in the assay on PA-1 and in the assay with SKOV3 was “inactive” in each case. Besides, the figures for the activity, negative = cell killing in [1] (setting [6]), in [1] (setting [7]) and in assay [1] (setting [9]) were -5.88%, -3.54% and -29.3%, respectively. In addition, the max response in assay [2] is -3.28%.

Turning to `O=C1[C@H]2CCCC[C@H]2C(=O)N1CCCCN1CCN(c2nsc3ccccc23)CC1`, the Potency entry in the assay on JEG-3, in the assay with PA-1, in the assay with SKOV3, with Tov-21-G, in the assay on Tov112D and in the assay with astro was “inactive” throughout.

Regarding `CN1CCN(CCCN2c3ccccc3Sc3ccc(S(=O)(=O)N(C)C)cc32)CC1`, the Potency entry in the assay on JEG-3, in the assay with SKOV3, in the assay with Tov-21-G, in the assay on Tov112D and with astro was “inactive” each time. In addition, the activity, negative = cell killing in assay [1] (setting [4]) was 3.3%; in assay [1] (setting [5]) it was -12.4%. In addition, the Potency in assay [1] (tumour line A) was 7.94 µM (active).

Consider `COc1ccc(/C=C/C(=O)c2ccc(OC)cc2OC)cc1`, for which the Potency entry in the assay on JEG-3, with Tov-21-G and in the assay with Tov112D was “inactive” in each case. Further, the values for the Potency (in the assay on SKOV3; in assay [1] (tumour line A); in assay [1] (tumour line D)) were 2.24 µM (active), 35.5 µM (active) and 12.6 µM (active), respectively. The activity, negative = cell killing in [1] (setting [8]) is -59.7%.

In the case of `Nc1ccc(C(=O)Nc2ccccc2N)cc1`, the Potency result in the assay with JEG-3, with SKOV3 and with Tov112D was “inactive” in each case. The Potency with PA-1 is 11.2 µM (active).

For the compound `COc1c(C)c2c(c(O)c1C/C=C(\C)CCC(=O)O)C(=O)OC2`, the Potency result in the assay with JEG-3 is “inactive”. For the same compound, the Potency with PA-1 was 0.282 µM (active); in the assay on Tov-21-G, 1 µM (active). Further, the activity, negative = cell killing in assay [1] (setting [4]) was -18.6%.

For `NC(=NCCCCCCN=C(N)/N=C(\N)Nc1ccc(Cl)cc1)/N=C(\N)Nc1ccc(Cl)cc1`, the Potency entry in the assay on JEG-3, in the assay with Tov-21-G and in the assay on Tov112D was “inactive” in each case. The Potency in the assay with PA-1 is 15.8 µM (active); in the assay with astro it was 11.2 µM (active). In addition, in assay [3], the compound was classed as inactive.

As for `CCCCN1CCCC1C(=O)Nc1c(C)cc(C)cc1C` (stereo unspecified), the Potency result with JEG-3, in the assay with PA-1, in the assay on SKOV3, with Tov-21-G, with Tov112D and with astro was “inactive” each time. The activity, negative = cell killing in assay [1] (setting [6]) is -5.63%; in assay [1] (setting [7]) it was -4.43%; in assay [1] (setting [8]) it was -15.9%. Also, the Potency in assay [1] (tumour line A) is 22.4 µM (active).

Turning to `Clc1ccc2c(c1)CCc1cccnc1C2=C1CCNCC1`, the Potency entry with JEG-3, in the assay on PA-1, with Tov-21-G and in the assay on Tov112D was “inactive” in each case. Further, the activity, negative = cell killing in assay [1] (setting [8]) was 0.244%. For the same compound, the Potency was 5.01 µM (active) in assay [1] (tumour line A), 12.6 µM (active) in assay [1] (tumour line B) and 20 µM (active) in assay [1] (tumour line D).

`COc1cc2c(cc1OC)C(=O)C(CC1CCN(Cc3ccccc3)CC1)C2` (stereo unspecified): the Potency result in the assay on JEG-3, in the assay with Tov-21-G, in the assay with Tov112D and in the assay with astro was “inactive” each time.

For `c1ccc(OCc2ccc(CCCN3CCOCC3)cc2)cc1`, the Potency result in the assay on JEG-3, with PA-1, in the assay on SKOV3, with Tov-21-G, in the assay on Tov112D and in the assay with astro was “inactive” each time.

`CC(=O)c1ccc2c(c1)N(CCCN1CCC(CCO)CC1)c1ccccc1S2`: the Potency entry with JEG-3, with SKOV3, with Tov-21-G and with Tov112D was “inactive” in each case. Moreover, the results for the activity, negative = cell killing in assay [1] (setting [4]) and in assay [1] (setting [5]) were 17.8% and -21.7%, respectively. For the same compound, the Potency in assay [1] (tumour line A) was 11.2 µM (active).

Consider `O=C(N/N=C/c1ccccc1O)c1ccncc1`, for which the Potency result with JEG-3, in the assay on SKOV3 and in the assay on astro was “inactive” throughout. Moreover, the activity, negative = cell killing in assay [1] (setting [7]) was 0.44%. For the same compound, the Potency in assay [1] (tumour line B) is 17.8 µM (active).

With `CCN(CC)C(=O)/C(C#N)=C/c1cc(O)c(O)c([N+](=O)[O-])c1`, the Potency entry with JEG-3, in the assay on SKOV3 and in the assay on Tov-21-G was “inactive” throughout. Besides, the activity, negative = cell killing in assay [1] (setting [6]) is -9.02%; in assay [1] (setting [7]), 4.73%; in [1] (setting [9]) it was -20%; in assay [1] (setting [8]), 7.42%.
